Screening data deposited in PubChem BioAssay by National Center for Advancing Translational Sciences (NCATS).
HT1080 IDH1KD tx: qHTS for induction of synthetic lethality in tumor cells producing 2HG: qHTS for the HT-1080-IDH1KD cell line; HT-1080 IDH1 knockdown viability, ATP luminescence, 48 h; Potency, µM (series often up to 46.1 µM), for the others: top-dose activity, negative = toxicity, usual class: cytotoxic; 360,000 compounds, 2% hits; AID 686971, 2013;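 also: 0% = DMSO wells and -100% = cell-free medium wells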
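Knockdown cells (IDH1KD HT-1080) received compounds 2 h after plating at 750 cells/well and were kept 48 h at 37 °C in 5% FBS RPMI. A CellTiter-Glo luminescence read gave % activity for curve fitting.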
TDP1 cell noCPT: qHTS for Inhibitors of human tyrosyl-DNA phosphodiesterase 1 (TDP1): qHTS in cells in absence of CPT; DT40 Tdp1-/- hTDP1 cells, no CPT, ATP luminescence, 48 h; AID 686978, 2013; Potency, µM (highest dose often 46.2 µM), inactives show at the top dose activity change, negative = growth inhibition, hits mostly inhibitors; 420,000 compounds, 15% hits; also: % is scaled to controls: 0 for no effect and ±100 for the full control effect; nearly all actives have a fitted effect of over 55% in size
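Chicken DT40 Tdp1-/- cells complemented with human TDP1, screened without camptothecin (DMSO vehicle only), 400 cells/well. Compounds pin-transferred, cells incubated at 37 °C for at least 48 hr. Growth read as ATP-dependent luminescence (CellTiter-Glo, 30 min at RT).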
TDP1 cell CPT: qHTS for Inhibitors of human tyrosyl-DNA phosphodiesterase 1 (TDP1): qHTS in cells in presence of CPT; chicken DT40 Tdp1-/-;hTDP1 cells + 20 nM CPT, ATP luminescence, 48 h; Potency, µM (top dose mostly 46.2 µM), inactives show top-dose activity change, negative = growth inhibition, most hits filed as inhibitors; 420,000 compounds, 12% hits; also: % is scaled to controls: 0 for no effect and ±100 for the full control effect; nearly all actives have a fitted effect of over 55% in size
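Chicken DT40 Tdp1-/- cells complemented with human TDP1, 400 cells/well, exposed to compounds plus 20 nM camptothecin for at least 48 h at 37 C; viability read as ATP content by CellTiter-Glo luminescence.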
HepG2 viability: qHTS for Inhibitors of TGF-b: Cytotox Counterscreen. HepG2 CAGA-GFP viability, ATP luminescence, 18 h. Potency, µM (doses to about 46.1 µM), for the others: at the highest dose activity change, negative = cytotoxicity, usual class: cytotoxic. 410,000 compounds, 0.76% hits
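HepG2 CAGA-GFP cells (1000/well, DMEM with 1% FBS) received compound, then TGF-beta at 500 pg/mL final, and were incubated 18 hours at 37 degrees C. Viability was read by CellTiter-Glo luminescence. Media-only wells were set as complete cell-killing and DMSO as no toxicity.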
TGFb inhibitor: qHTS for Inhibitors of TGF-b. HepG2 CAGA-GFP TGF-b/SMAD3 reporter, GFP fluorescence, 18 h; TGF-beta stimulated, 500 pg/mL final. Potency, µM (doses to about 46.1 µM), for the others: at the top dose activity, negative = inhibition, hits mostly inhibitors. 410,000 compounds, 1.2% hits. AID 588855, 2011; also: % is scaled to controls: 0 for no effect and ±100 for the full control effect; nearly all actives have a fitted effect of over 65% in size
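First, reporter cells (HEPG2 CAGA-GFP) rested 2 h at 37 degrees C. Next, compounds were pinned in and TGF-beta added to 500 pg/mL final. After 18 h, GFP was imaged per cell and summed per well.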
HT1080-NT tox: qHTS for induction of synthetic lethality in tumor cells producing 2HG: qHTS for the HT-1080-NT fibrosarcoma cell line; HT-1080-NT fibrosarcoma viability, CellTiter-Glo ATP luminescence, 48 h; Potency, µM (top dose mostly 46.1 µM), for the others: at the top dose activity, negative = less viability, most hits filed as cytotoxic; 360,000 compounds, 1.6% hits; AID 686970, 2013;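 also: NT is the 2HG producing partner of a matched IDH1 knockdown line; 0% = DMSO-treated cells and -100% = media-only wells without cells; nearly all actives have a fitted effect of over 55% in size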
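Luminescent CellTiter-Glo readout after 48 hours of compound exposure at 37 degrees C defined viability of HT-1080-NT cells. Activity was normalized to DMSO wells and cell-free media wells; concentration-response curves were fitted and assigned curve classes.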
* hit, by the source's call; ? = inconclusive; . = no result given; [ ] = another dose, or the depositor's remark. In the library only some 17% were active in any assay of this set; here they are far more common. Calls follow the shape of the dose curve; as a rule, active = well fitted curve in the direction sought with a large enough effect; inconclusive = small, poorly fitted or top-dose-only effect, or another doubt; inactive = no such curve, though single readings can be large; an effect the other way counts as inactive or inconclusive. Potency is read from the fitted curve at half-maximal effect.

SMILES	HT1080 IDH1KD tx	TDP1 cell noCPT	TDP1 cell CPT	HepG2 viability	TGFb inhibitor	HT1080-NT tox
COc1ccc(C2SCCN2C(=S)Nc2cccc(C(F)(F)F)c2)cc1 (stereo unspecified)	5%	0%	-7%	11%	-1%	0%
CCN1C(=O)[C@H]2[C@@H](c3ccc(-c4ccc(F)cc4)c(OC)c3)N3CCCC[C@@]3(C(=O)OC)[C@H]2C1=O	-14%	16µM*	23µM*	-32%	?	-29%
CC1CCC(C(C)C)C2=C1C(C#N)(C#N)C(C#N)(C#N)C(c1ccccc1)N2 (stereo unspecified)	0%[9.24 µM]	18µM*	?	-40%	?	-26%
Cc1cccc(CCNC(=O)c2nc(-c3ccc(Cl)cc3)n3c2CCCCC3)c1	.	9.2µM*	10µM*	2%	?	.
CN(C)c1ccc(/C=C2\C=Cc3ccccc32)cc1N	.	?	?	-35%	-20%	.
CCN(CC)c1ccc(/C=C2\C=Cc3ccccc32)cc1	.	18µM*	?	-6%	9%	.
Cc1ccccc1NC(=O)Cn1nnc(C(=O)NCc2cccs2)c1N	.	6.5µM*	9.2µM*	12%	5%	.
CC(C)C[C@H](NC(=O)c1nc[nH]c1C(=O)NCCNC(=O)OC(C)(C)C)C(=O)CNCCNC(=O)c1[nH]cnc1C(=O)N[C@@H](C)C(=O)OC(C)(C)C	10%	?	23µM*	3%	9%	?
COc1ccc(C)cc1NC(=O)C1CCN(C(=O)c2ccc(C(C)(C)C)cc2)CC1	-15%	18µM*	?	-10%	-23%	-19%
COc1cc(/C=C2/SC(=S)N(CCC(=O)Nc3ccccc3)C2=O)cc(OC)c1OC	8%	?	?	-36%	2%	11%
CCCCc1ccc(Nc2ncnc3c2cnn3-c2ccc(C)cc2)cc1	.	-7%	-14%	-9%	3%	.
C#CCN1C(=O)C(O)(CC(=O)/C=C/C=C/c2ccccc2)c2ccccc21 (stereo unspecified)	8%	23µM*	?	-32%	?	5%
CCNC(=O)C[C@@H]1CC[C@@H]2NC[C@@H](O)COC[C@H]2O1	24%	-1%	-3%	.	.	16%
[O-][n+]1c2ccccc2c2n1CCN1CCOC21c1ccc(Cl)cc1 (stereo unspecified)	-1%	7.3µM*	2.1µM*	-13%	-27%	-3%
COc1ccc(NC(=O)CN(C)C(=O)c2cn(-c3ccccc3)nc2-c2cccs2)cc1	-2%	16µM*	?	-39%	0%	0%
COc1cc(NC(=O)c2noc3c2CC(C(C)(C)C)CC3)cc(OC)c1OC (stereo unspecified)	.	16µM*	21µM*	8%	21%	.
CSc1nc(N2CCN(Cc3ccc4c(c3)OCO4)CC2)c2ccccc2n1	-12%	?	?	-26%	?	-5%
C=CCn1c(=O)c2c(nc(Br)n2Cc2ccccc2Cl)n(C)c1=O	-4%	?	18µM*	4%	2%	-13%
COc1ccccc1N1CCN(C(=O)C2CCN(C(=O)c3cccc(Cl)c3)CC2)CC1	-4%	?	?	-6%	5%	-8%
Cc1ccc(NC(=O)c2ccc(CNS(=O)(=O)c3ccc4c(c3)C(C)(C)C(=O)N4C)cc2)cc1	.	-18%	2%	-11%	0%	.
Cc1ccc(C(=O)NC(=S)NCc2cccnc2)cc1C	0%	-9%	-4%	-8%	-4%	-3%
Cc1ccc(NC(=O)c2c(C)oc3ccc(O)c(CN4CCCCCC4)c23)cc1	.	16µM*	15µM*	-30%	?	.
Cc1cccc(NC(=O)CSc2nnc3ccc(-c4ccccn4)nn23)c1	18%	-22%	?	14%	14%	16%
COC(=O)c1ccccc1NC(=O)C1(c2cccs2)CCOCC1	.	21µM*	?	4%	17%	.
CCOC(=O)C(=CNc1ccc(N2CCCCC2)c(S(=O)(=O)Nc2ccccc2OC)c1)C(=O)OCC	0%	5.8µM*	3.7µM*	-2%	-24%	3%
SMILES	HT1080 IDH1KD tx	TDP1 cell noCPT	TDP1 cell CPT	HepG2 viability	TGFb inhibitor	HT1080-NT tox
CCOc1ccccc1OCC(=O)OCc1csc(CC(=O)Nc2ccccc2C)n1	-7%	-5%	-10%	0%	9%	-3%
CNC(=O)c1c(NC(=O)C2=COCCO2)sc2c1CCN(C(=O)OC)C2	0%	-8%	-4%	5%	-6%	-2%
O=c1[nH]cnc2c1ncn2C1OC(CO)CC1F (stereo unspecified)	0%	1.8µM*	0.46µM*	-1%	7%	17%
CCOc1cc2sc(N3CCC(C(=O)Nc4ccccc4Cl)CC3)nc2cc1Br	.	?	?	5%	-1%	.
CC(=O)c1ccc(C2CC34CN(Cc5cccc(Cl)c5)S(=O)(=O)C3CC2O4)cc1 (stereo unspecified)	.	.	.	2%	0%	.
CC1(Cc2ccc(Cl)cc2)C(=O)Nc2c(Cl)ccc(Cl)c21 (stereo unspecified)	?	?	26µM*	-15%	-18%	?
CCC(=O)N1CCc2cc(S(=O)(=O)N3CCN(c4ccccn4)CC3)ccc21	-8%	12µM*	?	-35%	-2%	-1%
COCCN(C(=S)Nc1c(C)cc(C)cc1C)C(C)c1cccs1 (stereo unspecified)	-1%	29µM*	?	-26%	-6%	-7%
CC(C)CCNC(=O)CCCCn1c(=O)[nH]c2ccsc2c1=O	1%	-5%	-20%	-34%	18%	0%
CCCN(C(=O)Cn1ncc2c1-c1ccccc1OC2)c1cccc(C)c1	.	16µM*	?	-3%	-5%	.
Cc1cc(C)nc(SCC(=O)Nc2ccc(S(=O)(=O)NC(C)(C)C)cc2)n1	?	15µM*	16µM*	-2%	8%	-12%
